Compound activity deposited in PubChem by National Center for Advancing Translational Sciences (NCATS).
In the library only some 8.7% were active in any assay of this set; here they are far more common.
Sfp PPTase inh – inhibitors of Bacillus subtilis Sfp phosphopantetheinyl transferase | Potency, µM, most hits filed as inhibitors | hit rate 3.5% among 310,000 | Biochemical Sfp PPTase activity, qHTS | AID 1490 | Q9F4F7;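 note: the enzyme is Sfp with the accession as filed and its product quenches rhodamine fluorescence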
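Fluorescence-quenching assay with 15 nM Sfp, 5 uM rhodamine-CoA and 12.5 uM BHQ-2-labelled ybbR peptide in pH 7.6 Hepes/MgCl2 buffer. Enzyme was pre-incubated with compound for 15 min at room temperature. Rate was taken from the 30-min fluorescence change (525/598 nm).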
12-LOX inh – blocks human arachidonate 12S-lipoxygenase | P18054 | hit rate 1.1% among 580,000 | AID 1671190 | purified 12hLO, xylenol orange hydroperoxide absorbance | Potency, µM (highest dose often 108 µM), most hits filed as inhibitors
Target sequence (P18054 whole entry, looked up): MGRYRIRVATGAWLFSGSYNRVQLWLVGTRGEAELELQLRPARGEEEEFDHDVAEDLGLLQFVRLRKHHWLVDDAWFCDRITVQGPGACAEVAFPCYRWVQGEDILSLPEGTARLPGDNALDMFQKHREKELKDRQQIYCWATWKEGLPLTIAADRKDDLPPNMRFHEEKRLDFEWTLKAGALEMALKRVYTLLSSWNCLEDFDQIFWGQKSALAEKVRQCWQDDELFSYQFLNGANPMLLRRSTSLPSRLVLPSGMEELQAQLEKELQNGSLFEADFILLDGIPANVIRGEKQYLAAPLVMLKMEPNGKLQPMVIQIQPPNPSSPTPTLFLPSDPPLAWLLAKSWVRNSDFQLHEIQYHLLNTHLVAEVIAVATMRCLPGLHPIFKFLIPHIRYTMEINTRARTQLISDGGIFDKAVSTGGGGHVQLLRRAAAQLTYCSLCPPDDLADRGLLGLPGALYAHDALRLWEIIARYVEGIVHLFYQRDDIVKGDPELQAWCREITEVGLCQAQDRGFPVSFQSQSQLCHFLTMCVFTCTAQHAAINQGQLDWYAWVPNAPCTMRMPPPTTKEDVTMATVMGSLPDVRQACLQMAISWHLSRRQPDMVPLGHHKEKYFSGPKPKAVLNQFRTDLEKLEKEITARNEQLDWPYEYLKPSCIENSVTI
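Purified human 12hLO at 150 nM in 25 mM Hepes, 0.01% Triton X-100, pH 7.0, preincubated 15 min at room temperature with compound. Reaction started with 40 uM arachidonic acid, 30 min at room temperature. Hydroperoxide measured by Fe-xylenol orange, 573/405 nm absorbance ratio.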
G9a inh – G9a (human) methyltransferase inhibition | G9a H3K9 monomethylation, AlphaScreen, 2 h | Potency, µM (series often up to 102 µM), actives largely listed as inhibitors | hit rate 8.8% among 350,000; note: nearly all actives have a fitted effect of over 75% in size
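G9a (20 nM) was preincubated 15 min with compound, then reacted 2 h at room temperature with 500 nM biotin-H3K9 peptide and 20 µM SAM. Monomethyl-H3K9 detected by AlphaScreen using anti-H3K9me1 antibody.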
JMJD2A Tudor inh – blocks the human JMJD2A Tudor domain | O75164 | AlphaScreen JMJD2A-Tudor / H3K4me3 peptide binding | Potency, µM (highest dose often 114 µM), actives largely listed as inhibitors | hit rate 4.4% among 390,000; note: nearly all actives have a fitted effect of over 50% in size
HP1b chromo inh – inhibitors of HP1-beta chromodomain binding to methylated histone tails; P83916; AlphaScreen HP1-beta / biotin-H3K9me3 peptide binding; Potency, µM (titrated, usually from 114 µM), usual class: inhibitors; hit rate 0.56% among 390,000; AID 540317; note: nearly all actives have a fitted effect of over 70% in size
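Compound inhibition of the preformed complex between 50 nM HP1-beta and 50 nM biotinylated H3K9me3 peptide was read by AlphaScreen. Buffer was PBS pH 7.4 with 0.01% Tween-20. Incubations ran 30 min at room temperature, with 10 ug/mL donor/acceptor beads.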
BAZ2B block – inhibitors of human BAZ2B bromodomain; Q9UIF8; AlphaScreen BAZ2B-H3K14Ac peptide displacement; Potency, µM (top dose mostly 114 µM), usual class: inhibitors; hit rate 4.4% among 360,000; AID 504333; note: nearly all actives have a fitted effect of over 60% in size
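Multi-concentration screen (max 110 uM) measuring displacement of acetylated histone H3 peptide from BAZ2B by AlphaScreen, using 50 nM protein, 50 nM peptide and 10 ug/mL streptavidin donor plus Ni-chelate acceptor beads.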
Hits are given with their value; - = inactive; ? = inconclusive; . = not tested or not shown; [ ] = remark or other dose. Calls come from the whole dose curve; as a rule, active = well fitted curve in the direction sought with a large enough effect; inconclusive = small, poorly fitted or top-dose-only effect, or another doubt; inactive = no such curve, though single readings can be large; an effect the other way counts as inactive or inconclusive.

SMILES	Sfp PPTase inh	12-LOX inh	G9a inh	JMJD2A Tudor inh	HP1b chromo inh	BAZ2B block
Cc1cccc(OCCc2noc(C3CN(C(=O)Nc4ccc5c(c4)OCCO5)C3)n2)c1	.	-	.	.	.	.
CCCNC(=O)c1c(OCC2CC2)cc(=O)n2c1CCOCC2	.	-	.	.	.	.
O=C(NC(=S)Nc1ccccc1C(=O)O)c1ccc2ccccc2c1	45µM	25µM	28µM	-	-	-
CCC(C)NC(=O)CCn1c(-c2ccccc2)cc(C(C)=O)c1C (stereo not drawn)	-	-	-	-	-	50µM
OC(c1cccc(Cl)c1)c1nccc2ccccc12 (stereo not drawn)	-	?	39.8µM	-	-	-
CN(C)C[C@@H]1CN(Cc2ccncc2)C[C@H]1N	.	-	.	.	.	.
CN(CC(=O)Nc1ccc(Cl)c(C(F)(F)F)c1)C(=O)c1cn2ccccc2n1	.	?	35.5µM	-	-	?
Cc1ccc(-n2cccc2CC(=O)N2CCOCC2)cc1	.	-	.	.	.	.
C[C@@H]1O[C@@H](O[C@H]2[C@H](Oc3cc(O)c4c(c3)O[C@H](c3ccc(O)cc3)CC4=O)O[C@H](CO)[C@@H](O)[C@@H]2O)[C@H](O)[C@H](O)[C@H]1O	-	-	44.7µM	-	-	-
COc1cc(N2Cc3ccccc3C2)ccc1C=O	-	-	31.6µM	-	-	-
COc1ccc(N2CCN(CC(=O)Nc3c(C)cc(C)cc3C)CC2)cc1	-	?	39.8µM	-	-	-
CN(Cc1ccc(N(C)C)cc1)C(=O)c1cc2ccccc2o1	-	?	39.8µM	50.1µM	?	31.6µM
COc1ccc(NC(=O)c2c(NCc3ccc(C)o3)sc3c2CCC(C)C3)cc1 (stereo not drawn)	.	-	8.9µM	45µM	-	-
C=CCn1c(Cc2ccc(OCC)cc2)nnc1SCC(N)=O	-	-	-[12.7 µM]	-	-	-
COc1ccc(NC2CCCN(C(=O)c3cc4ncccn4n3)C2)cc1 (stereo not drawn)	-	-	35.5µM	-	-	-
Cc1noc(C)c1CCC(=O)Nc1nc(-c2ccc3c(c2)OCCO3)cs1	.	-	.	.	.	.
O=c1[nH]c(N2CCOCC2)nc2nccc(-c3cccnc3)c12	.	-	.	.	.	.
O=C(CCN1CCOCC1)NCc1ccccc1	?	-	-[0.501 µM]	-	-	-
S=c1[nH]c(-c2ccccc2)cs1	79µM	2µM	1.4µM	22µM	?	40µM
Fc1cccc(F)c1/C=N/NC(=S)Nc1cccnc1	-	-	-	-	-	-
CN(CC1CCOC1)S(=O)(=O)c1ccccc1F (stereo not drawn)	.	-	.	.	.	.
O=S(=O)(CCN1CCN(C(c2ccccc2)c2ccccc2)CC1)C(F)(F)F	-	-	3.5µM	-	-	.
COc1ccc(NC2CCCN(C(=O)c3cn(C)c4ccccc34)C2)cc1 (stereo not drawn)	-	-	18µM	-	-	?
C1CCc2nc3c(nc2C1)CCCC3	-	-	.	-	-	-
C#CCOCCOCCOCCNc1nc(N2CCN(C(=O)[C@H]([C@@H](C)CC)n3cc([C@@H](N)CC(C)C)nn3)CC2)nc(N2CCN(C(=O)[C@H](Cc3cc4ccccc4[nH]3)n3cc([C@@H](N)Cc4ccc(O)cc4)nn3)CC2)n1	?	.	-[12.7 µM]	56.2µM	-	50.1µM
SMILES	Sfp PPTase inh	12-LOX inh	G9a inh	JMJD2A Tudor inh	HP1b chromo inh	BAZ2B block
Cc1ccc(-c2c(C)c(-c3ccc(F)cc3)nc(N)c2C#N)o1	18µM	?	13µM	-	-	-
c1ccc(-c2cc(-c3ccccc3)n(-c3ccccc3)n2)cc1	.	-	.	.	.	.
Cn1c(SCc2cccc([N+](=O)[O-])c2)nc2c(c1=O)SCC2	-	-	?	56.2µM	-	70.8µM
CCCN1CCCc2cc(CN(CCCN3CCOCC3)C(=O)Nc3ccc(CC)cc3)ccc21	.	?	13µM	?	?	8.9µM
COc1cc(NC(=O)C2CC2)c(C(=O)O)cc1OC	-	-	50µM	-	-	-
COc1ccc(Nc2nc(N3CCOCC3)nc3c2cnn3C)cc1	.	-	.	.	.	.
CC(C)Nc1nc(NCc2ccccc2)c2sccc2n1	.	-	.	.	.	.
CC(C)=NNc1ncnc2nc[nH]c12	.	-	.	25µM	-	.
Cc1ccc(C(CNC(=O)CCc2nc(-c3cccnc3)no2)N(C)C)cc1 (stereo not drawn)	.	-	.	.	.	.
O=C(COC(=O)Cc1cn2ccsc2n1)NC12CC3CC(CC(C3)C1)C2	-	?	-	-[11.4 µM]	-	-
CC(=O)c1cccc(S(=O)(=O)NCCCN2CCOCC2)c1	.	?	1.4µM	-	-	-
COc1ccccc1OCCNC(=O)C(C)C1CCOCC1 (stereo not drawn)	.	-	.	.	.	.
Cc1ccc(-c2cc(C(F)F)n3nc(C)c(Br)c3n2)cc1	.	-	.	.	.	.
Cc1ccc(NC(=O)c2cc3c(cc2C)OCCCO3)cc1C	.	-	.	.	.	.
Cc1ccc(C2(C(F)(F)F)NC(=O)N3N=C4CCCCCN4C3=C2C#N)cc1 (stereo not drawn)	-	?	-	-	-	-
